According to PubChem BioAssay (NCI):
Compounds without any hit were thinned out: in the full panel of roughly 83,000, 20% have a hit.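 Percent growth is the endpoint: 0 to 100 indicates growth inhibition (40 means 60% inhibition), 0 means no net growth, and negative values indicate cell death.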 Values without a mark were called inactive. Activity calls are given as the source filed them. The calls were made as follows: active = growth percent below 10; inactive = the rest.

What follows are compounds tested on SNB-19 CNS (assay: NCI-60 one-dose screen, 48 h (100 = growth as untreated, 0 = no growth, -100 = all killed)). Conditions: 10 µM unless noted.

Structure (SMILES)	growth
COc1ccc(/C=C2\COc3ccc(O)cc3C2=O)c(OC)c1	55.3%
CN(C)CCC(O)(Cc1ccccc1)c1ccccc1 (stereo not drawn)	112%
COc1ccc(-c2cc(-c3ccc(Nc4nc(Nc5ccccc5)nc(Nc5ccc(Cl)cc5)n4)cc3)nc(N)n2)cc1	68.7%
Clc1ccc2c(NCCCN3CCN(c4nc(-n5ccnc5)nc5ccccc45)CC3)ccnc2c1	99.5%
Cn1ncc2c(Nc3ccc(Br)cc3)nc(Nc3ccc(Br)cc3)nc21	71.4%
OC(COc1cccc2ccccc12)CN1CCN(c2ccccc2)CC1 (stereo not drawn)	97.4%
O=c1[nH]c(=O)n(C2CC(O)C(CO)O2)cc1CO (stereo not drawn)	30.2%
COc1cc2oc(-c3cccc(C(=O)Nc4ccc(C#N)cc4)c3)cc(=O)c2c(O)c1OC	44%
C=C(Cl)COC(=O)C(C)(C)O	105%
CC(C)(C)OC(=O)N1Cc2cc3ccccc3nc2C1CO (stereo not drawn)	111%
COC1(CC[C@@H](C)COC2OC(CO)C(O)C(O)C2O)O[C@H]2C[C@H]3[C@@H]4CC=C5C[C@@H](OC6OC(CO)C(OC7OC(C)C(O)C(O)C7O)C(O)C6OC6OC(C)C(O)C(O)C6O)CC[C@]5(C)[C@H]4CC[C@]3(C)[C@H]2[C@@H]1C (stereo partly drawn)	-64.1% (active)
COc1cc(-c2cc(-c3ccc(Nc4nc(Nc5ccccc5)nc(Nc5ccc(Cl)cc5)n4)cc3)nc(N)n2)cc(OC)c1OC	79.6%
CN(C)c1ccc(C#Cc2c(F)cccc2Cl)cc1	111%
